According to the supplement of paper PMC10338343:

What follows are sequences tested on MILI (PIWIL2) piRISC loaded with L1MC piRNA (26 nt) (assay: pre-steady-state target cleavage rate (min^-1); guide: L1MC piRNA 5'p-UAACUAAAUACUAUGCAAGCUGUAGG; MIWI and MILI are mouse PIWI proteins and EfPiwi is from a freshwater sponge; tags in brackets are library labels; higher = faster piRNA-guided slicing of the target). Details: auxiliary factor: none (no GTSF1).
Summary of the method: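 Cleave-'n-Seq: 1 nM active affinity-purified piRISC with one synthetic guide and 0.1 nM transcribed, DNA-blocked target RNA library were mixed, with or without 500 nM GTSF1 partner protein, in HEPES–potassium acetate buffer at 33 °C for 0–8 or 0–960 min. Uncleaved targets were sequenced and normalised to depth and to weakly complementary targets, three trials were pooled, and k3 was capped at 0.0001 min^-1. The pre-steady-state cleavage rate was fitted […].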

pre-steady-state target cleavage rate, < 0.0001:
UCCUGGAUGUCGAACGUUAGUAAUUUGUUA
UCCUGGAUGUCGAACGAAUAGUAUUUAGUUA
UCCUGGAUGUCGAACGUAUGAUUUUAGUUA
